Consider four compounds from PubChem BioAssay (NCATS).

Assay [1] deals with Calcium and integrin-binding protein 1 (Homo sapiens) (UniProt Q99828). Briefly: Primary qHTS for Identification of Calcium Integrin Binding Protein 1 (CIB1) Competitor (AID 1508620).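 Also: GST tagged CIB1 binding a fluorescein labelled alphaIIb integrin peptide tracer; top concentration of the series differs between compounds.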 The essentials:
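CIB1-GST (1 uM final) and compound incubated 15 min at room temperature before adding FITC-alphaIIb peptide tracer (100 nM final). Competition for binding read by fluorescence polarization (ex 480, em 540) after another 15 min at room temperature.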
On the technique in general: In qHTS, concentration-response curves come from the screen itself.

Assay [2] in a line: Primary qHTS for inhibitors of nuclear receptor binding SET domain protein 2 (NSD2) in an isogenic RCH-ACV NSD2 p.E1099K mutant (9B) (AID 1645876). Also: nearly all actives have a fitted effect of over 70% in size. Also: potency is read from the fitted curve at half-maximal effect.
A short description of assay [3]: Primary qHTS for inhibitors of nuclear receptor binding SET domain protein 2 (NSD2) in an RCH-ACV wild type WT cells (2C) (AID 1645877). Also: nearly all actives have a fitted effect of over 70% in size. Also: potency is read from the fitted curve at half-maximal effect.

Values joined by “and” are separate entries in the source; they are usually repeats but may differ in a detail not shown here. Equal entries are not always repeated. Inconclusive results are not listed. The source holds several records for some structures; these can differ, active in one and inactive in another. Active and inactive are the calls of the source. Calls follow the shape of the dose curve; as a rule, active = well fitted curve in the direction sought with a large enough effect; inconclusive = small, poorly fitted or top-dose-only effect, or another doubt; inactive = no such curve, though single readings can be large; an effect the other way counts as inactive or inconclusive.

Sequence of Calcium and integrin-binding protein 1 (Homo sapiens) (Q99828 whole entry, looked up): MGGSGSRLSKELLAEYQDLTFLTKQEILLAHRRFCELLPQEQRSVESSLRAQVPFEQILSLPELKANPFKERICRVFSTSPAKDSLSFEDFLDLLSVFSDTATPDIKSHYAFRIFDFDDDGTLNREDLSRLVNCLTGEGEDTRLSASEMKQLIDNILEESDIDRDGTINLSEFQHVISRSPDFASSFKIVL

Consider `Cc1noc2c1-c1ccccc1C(c1ccc(Cl)cc1)=N[C@H]2CC(N)=O`, for which the Potency entry in assay [1] was “inactive”. Further, the Potency entry was “inactive and 590 nM (active)” in assay [2]; “inactive and 525 nM (active)” in assay [3].

Turning to `COc1ccc(OC2OC(CO[C@@H]3O[C@@H](C)[C@H](O)[C@@H](O)[C@H]3O)C(O)C(O)C2O)cc1OC` (some centres not stated), the Potency result in assay [1], in assay [2] and in assay [3] was “inactive” each time.

As to `COc1cc(C2CC(=O)Nc3c2cc(Br)c2ccccc32)cc(OC)c1OC` (configuration not stated), the Potency entry in assay [1], in assay [2] and in assay [3] was “inactive” throughout.

Turning to `C=C1C2(C)CC3C4(C)C=CC(=O)OC(C)(C)C4CCC3(C)C1(C(=O)OC)C(=O)C(C)(O)C2=O` (configuration not stated), the Potency entry in assay [1], in assay [2] and in assay [3] was “inactive” throughout.
